A short description of assay [1]: CCTE_Shafer_MEA_dev_network_spike_number: CCTE's Neural Network Formation Assay for Number of Network Spikes, Shafer Lab (AID 2284048).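 Further: synchronized bursts across electrodes counted on days 5 7 9 12 and integrated as AUC; fit as a loss of signal meaning fewer network spikes than DMSO.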 An outline of the steps:
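Primary rat cortical neurons on PEI/laminin 48-well MEA plates, dosed from plating day 0 for 12 days, renewed at DIV 5 and 9. Network spike counts recorded DIV 5, 7, 9, 12, collapsed as trapezoidal AUC; DMSO baseline.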

Assay [2] is described as follows: CCTE_Shafer_MEA_dev_network_spike_peak: CCTE's Neural Network Formation Assay for Mean Number of Electrodes in Network Spike, Shafer Lab (AID 2284049).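 Further: fitted for loss of signal meaning fewer electrodes in network spikes than DMSO.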 The method in brief: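 Network-spike peak electrode count from recordings on days 5, 7, 9 and 12 was combined as trapezoidal area under the curve. Rat cortical cultures were treated continuously from plating, with compound renewed at each feed (DIV 5, 9); fits versus DMSO.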

Assay [3] in a line: CCTE_Shafer_MEA_dev_spike_duration_mean: CCTE's Neural Network Formation Assay for Mean Spike Duration, Shafer Lab (AID 2284051).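 Further: potency for a decrease in mean network spike duration versus DMSO.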 The method in brief: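 Readout is the average length of network spikes, clustered firing across electrodes, summed over DIV 5, 7, 9 and 12 as area under the curve. Neurons from rat cortex developed networks on MEA plates under continuous 12-day exposure.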

Assay [4] is described as follows: CCTE_Shafer_MEA_dev_network_spike_duration_std: CCTE's Neural Network Formation Assay for Standard Deviation of Network Spike Duration, Shafer Lab (AID 2284052).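 Further: hits are decreases in network spike duration SD versus DMSO vehicle.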 The method in brief: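 Read-out is the trapezoidal area-under-the-curve across recordings made on days 5, 7, 9 and 12, fitted in the negative direction against DMSO baseline. Neurons were primary rat cortical cells treated from day 0, with treatment renewed at each feed.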

Assay [5] in a line: CCTE_Shafer_MEA_dev_per_network_spike_spike_number_mean: CCTE's Neural Network Formation Assay for Mean Number of Spikes in a Network Spike, Shafer Lab (AID 2284053).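 Further: fitted as decrease in spikes per network spike relative to DMSO.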 An outline of the steps: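 Continuous twelve-day exposure of developing rat cortical networks grown over 16 microelectrodes per well; spontaneous firing is captured at four time points, and the per-network-spike spike number is integrated over development by trapezoidal AUC.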

Assay [6] is described as follows: CCTE_Shafer_MEA_dev_per_network_spike_spike_percent: CCTE's Neural Network Formation Assay for Percent of Spikes in a Network Spike, Shafer Lab (AID 2284054). The method in brief:
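Rat primary cortical neurons were grown on 48-well MEA plates (16 electrodes/well), exposed from plating day 0 through day 12, with treatment renewed on DIV 5 and 9. Percent of spikes within 0.05 s network-spike peaks was measured, summarised as AUC across days 5, 7, 9, 12.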

A short description of assay [7]: UKN5_HCS_SBAD2_cell_viability: Viability Assessment in the University of Konstanz (UKN) Leist Lab Neurite Outgrowth Assay in human iPSC-derived immature Dorsal Root Ganglia Neurons (UKN5) (AID 2284056). The method in brief: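 iPSC-derived immature peripheral neurons (SBAD2) seeded on Matrigel with CHIR99021, SU5402 and DAPT, dosed 1 h later for 24 h. Viability from Hoechst H-33342 and calcein-AM live staining, high-content imaging; bidirectional fit versus DMSO.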

Assay [8] is described as follows: CCTE_Shafer_MEA_dev_LDH: CCTE's Lactate Dehydrogenase Assay for Cytotoxicity in the Neural Network Formation Assay, Shafer Lab (AID 2284068; active means hit-call score of the fitted dose curve at least 0.9, where 1 is the maximum;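 further: exposure for twelve days from plating with re-dosing on DIV 5 and 9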). The method in brief:
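Cytotoxicity companion to network-formation recordings: rat cortical neurons received compound over 12 days of development, re-dosed at DIV 5 and 9 feeds. Viability was inferred from LDH enzyme activity relative to DMSO.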

Assay [9] in a line: UKN5_HCS_SBAD2_neurite_outgrowth: University of Konstanz (UKN) Leist Lab Neurite Outgrowth Assay in human iPSC-derived immature Dorsal Root Ganglia Neurons (UKN5) (AID 2284070). Particulars: actives raise or lower the signal. An outline of the steps: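 SBAD2 neurons, 24 h compound treatment, calcein-AM neurite area via HCS imaging; DMSO baseline, gain or loss of signal.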
Assay [10] can be described thus: CCTE_Shafer_MEA_dev_AB: CCTE's Alamar Blue Assay for Cytotoxicity in the Neural Network Formation Assay, Shafer Lab (AID 2284083; active means hit-call score of the fitted dose curve at least 0.9, where 1 is the maximum;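 further: resazurin reduction fluorescence as viability of cultured neurons; twelve days of exposure from plating with re-dosing on DIV 5 and 9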). An outline of the steps:
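Fluorescent resazurin reduction serves as the viability read-out, with DMSO as negative control and baseline. Cells were primary rat cortical neurons grown on MEA plates and dosed from day 0 to day 12, treatment renewed on DIV 5 and 9.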
On the technique in general: The colour change of resazurin is a common sign of viable cells or microbes.

A short description of assay [11]: CCTE_Shafer_MEA_dev_mutual_information_norm: CCTE's Neural Network Formation Assay for Mutual Information Normalization, Shafer Lab (AID 2284091).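 Further: mutual information between electrodes summarised as area under curve across four recording days; potency is for a decrease in mutual information relative to DMSO.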 The method in brief:
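Primary rat cortical neurons on PEI-coated 48-well MEA plates, 1.5 x 10^5 cells/well, exposed from day 0 through day 12 with re-dosing at DIV 5 and 9. Mutual information between electrodes recorded days 5, 7, 9, 12; trapezoidal AUC, loss-of-signal fit versus DMSO.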

Assay [12] in a line: CCTE_Shafer_MEA_dev_correlation_coefficient_mean: CCTE's Neural Network Formation Assay for Mean Correlation Coefficient, Shafer Lab (AID 2284093).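 Further: well mean pairwise spike train correlation integrated as AUC over recording days 5 to 12; potency fitted for loss of correlation relative to DMSO vehicle wells.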 The method in brief: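 Read-out: well-mean correlation coefficient of spike trains between electrode pairs, collapsed over four recording days as trapezoidal area-under-the-curve. Developing rat cortical neuron networks grown on MEAs received test chemical continuously from plating.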

A short description of assay [13]: UKN2_HCS_IMR90_neural_migration: University of Konstanz (UKN) Leist Lab Neural Crest Cell Migration Assay in human induced IMR90 Pluripotent Stem Cells (UKN2) (AID 2284204). To be noted: actives raise or lower the signal. The method in brief: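 iPSC-derived IMR90 neural crest cells seeded around stoppers on PLO/laminin/fibronectin; migration started in N2-S medium with EGF/FGF, compounds added after 24 h for 24 h. Migration into cell-free area imaged after calcein-AM/Hoechst staining; bidirectional fit versus DMSO.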

Assay [14] in a line: UKN4_HCS_LUHMES_neurite_outgrowth: University of Konstanz (UKN) Leist Lab Neurite Outgrowth Assay in human LUHMES cells (UKN4) (AID 2284206). Particulars: actives raise or lower the signal. The method in brief: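 2-day-differentiated LUHMES, 24 h cpd exposure, live calcein-AM + H-33342 stain, HCS fluorescence imaging of neurite area; DMSO = baseline, bidirectional fit.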
The nature of assay [15]: IUF_NPC1b_proliferation_BrdU_72hr: Leibniz Research Institute for Environmental Medicine (IUF) 72-hour Neural Progenitor Cell Bromodeoxyuridine (BrdU) Proliferation Assay (NPC1b) (AID 2284207). An outline of the steps: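 BrdU luminescence ELISA quantified DNA synthesis over the last 16 h of a 72 h exposure, fitted against DMSO. Primary hNPC spheres from gestational week 16-19 cortex grown with EGF/FGF at 37C, pH 7.2-7.6.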

Assay [16] in a line: IUF_NPC1a_proliferation_area_72hr: Leibniz Research Institute for Environmental Medicine (IUF) 72-hour Neural Progenitor Cell Proliferation Area Assay (NPC1a) (AID 2284208). The method in brief: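 Read-out: increase in sphere area over 72 h by automated phase-contrast imaging, fitted in positive direction versus DMSO baseline. One hNPC sphere (0.25-0.35 mm) per well in EGF/FGF medium; growth-factor withdrawal served as positive control.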

A short description of assay [17]: IUF_NPC1_viability_72hr: Viability Assessment at 72 hours in the Leibniz Research Institute for Environmental Medicine (IUF) Neural Progenitor Cell Proliferation Assay (NPC1) (AID 2284209). The method in brief:
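Each well receives one 0.3 mm progenitor sphere from fetal brain cortex; test chemical is added at plating and left three days. Viability comes from alamar blue fluorescence, multiplexed with LDH and BrdU readouts in the same well.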

“And” between values parts separate entries of the source, which are not always exact repeats. Equal values may be shown once. Inconclusive results are not listed. A structure can be active in one record and inactive in another. The source made the active and inactive calls. How the source made its calls, unless noted: active means hit-call score of the fitted dose curve at least 0.9, where 1 is the maximum; inactive means score below 0.9.

Turning to `[CH3][Hg][Cl]`, the AC50 – broadly, the concentration at which the activity in the assay is half-maximal – was 86.7 nM (active) in assay [1]; 356 nM (active) in assay [2]; 275 nM (active) in assay [3]; 164 nM (active) in assay [4]; 536 nM (active) in assay [5]; 309 nM (active) in assay [6]. For the same compound, the AC50 is 3170 nM (active) in assay [7]; 182 nM (active) in assay [8]; 636 nM (active) in [9]; 283 nM (active) in [10]; 134 nM (active) in [11]; 306 nM (active) in [12]. The AC50 in [13] is 5000 nM (active); in assay [14], 164 nM (active); in assay [15], 906 nM (active) and 968 nM (active); in assay [16], 370 nM (active); in assay [17] it was 820 nM (active). Further, the compound was classed as inactive in assay [17].

These data come from PubChem BioAssay (EPA / NIEHS).
